Test results: PubChem BioAssay (NCI)
The panel holds about 79,000 compounds, 15% with a hit somewhere; the sample as a whole holds those more often. Rule as the data show it: active = growth inhibition above about 70%; inactive = the rest.

Columns and labels:
[1] = NCI Yeast Anticancer Drug Screen. Data for the rad50 strain (AID 155);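 also: 0% = growth of vehicle-only cultures of the same strain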; conditions: S. cerevisiae rad50 strain growth inhibition, active compounds read high; at 50.0 µM unless noted
Summary of the method: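 Inhibition values express reduced yeast growth in compound-treated cultures relative to vehicle-treated controls.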

[2] = NCI Yeast Anticancer Drug Screen. Data for the mec2-1 strain (AID 157); conditions: S. cerevisiae mec2-1 strain, active compounds read high; at 50.0 µM unless noted
Summary of the method: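 Strain: mec2-1 (DNA repair/cell cycle alteration). Compound exposure, then growth measured; inhibition expressed relative to vehicle.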

[3] = NCI Yeast Anticancer Drug Screen. Data for the sgs1 mgt1 strain (AID 161);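 also: 0% = growth of cultures given vehicle only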; conditions: S. cerevisiae sgs1 mgt1 strain, active compounds read high; at 50.0 µM unless noted
Summary of the method: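 Mutant yeast exposed to compound; growth scored against vehicle-only wells.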

[4] = NCI Yeast Anticancer Drug Screen. Data for the cln2 rad14 strain (AID 165);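 also: 0% = growth equal to vehicle treated cultures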; conditions: S. cerevisiae cln2 rad14 strain, active compounds read high; at 50.0 µM unless noted
Summary of the method: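 Compounds are applied to the cln2 rad14 yeast strain, and growth is then compared with that of vehicle-treated cultures to give inhibition.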

[5] = NCI Yeast Anticancer Drug Screen. Data for the bub3 strain (AID 167); conditions: S. cerevisiae bub3 mutant strain, active compounds read high; at 50.0 µM unless noted
Summary of the method: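 Steps: expose the mutant yeast strain to compound; grow alongside vehicle-treated cultures; measure growth; express inhibition against the vehicle cultures.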

[6] = NCI Yeast Anticancer Drug Screen. Data for the mlh1 rad18 strain (AID 175); conditions: S. cerevisiae mlh1 rad18 strain growth inhibition, active compounds read high; at 50.0 µM unless noted
Summary of the method: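 Read-out is yeast growth inhibition, calculated against vehicle-only controls. The compound was applied to a strain engineered with DNA damage repair alterations.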

Measured: growth inhibition

O=C(O)C(Nc1ccc(Cl)cc1)c1ccccc1 (stereo not given)
inactive: [1] 1.7% | [2] 3.25% | [3] 18.9% | [4] 6.5% | [5] 8.1% | [6] -22.6%

Cc1ccc(O)c(Cl)c1C
inactive: [1] 6.4% | [2] -28.1% | [3] -6.7% | [4] 7.4% | [5] -26.3% | [6] 5.1%

NC(=O)N/N=C(/Cc1nc2ccc(C(=O)c3ccccc3)cc2[nH]c1=O)C(=O)Nc1ccc(C(F)(F)F)cc1[N+](=O)[O-]
inactive: [1] -7.85% | [2] 7.35% | [3] -7.85% | [4] 0.8% | [5] -33.6% | [6] 5.05%

CC1=C(C#N)C(=C(C#N)C#N)OC1(C)Cc1ccccc1 (stereo not given)
inactive: [1] 8.25% | [2] 6.35% | [3] 24.6% | [4] 8.55% | [5] 2.85% | [6] 33.1%

CCN(CC)CCn1c2ccccc2c(=O)c2c(OC)ccc(OC)c21
inactive: [1] 54.4% | [2] 8.05% | [3] 15.8% | [4] 16.6% | [5] 16.8% | [6] 50.9%

N#C/C(=C\c1ccccc1)c1ccc(F)cc1
inactive: [1] 39.4% | [2] 42.1% | [3] 25.7% | [4] 18.4% | [5] 32.5% | [6] 25.8%

CCCCC(C)(C)SCCC(=O)O
inactive: [1] 11.2% | [2] -7.25% | [3] 14.9% | [4] 10.9% | [5] 5.6% | [6] -5.35%

O=C(CC1(O)C(=O)Nc2ccc(Br)cc21)c1ccc2c(c1)OCO2 (stereo not given)
inactive: [1] 2.7% | [2] 5.35% | [3] 11.4% | [4] -6.5% | [5] 36.5% | [6] -1.15%

O=C(O)C1Oc2cc3ccccc3cc2O1
inactive: [1] 30.4% | [2] 16.4% | [3] 19.8% | [4] 20.3% | [5] 23.1% | [6] 24.5%

Cc1nc2cnc(=Nc3ccccc3)nc-2n(-c2ccccc2)c1C
inactive: [1] -1.15% | [2] -1.55% | [3] -0.65% | [4] 56.9% | [5] 5.15% | [6] -7.9%

O=S(=O)(O)c1cc(Nc2ccnc3ccccc23)c2c(S(=O)(=O)O)cc(S(=O)(=O)O)cc2c1
inactive: [1] 15.1% | [2] 24.3% | [3] 4.25% | [4] 12.2% | [5] 10.2% | [6] 19.8%

CC1=NN2C(c3ccc([N+](=O)[O-])cc3)=CSC2=NC(C)(C)C1
inactive: [1] 20.6% | [2] -5.6% | [3] 5.7% | [4] -5% | [5] -4.95% | [6] -11.6%

C=C1CC[C@](C)(O)[C@@]2(C)CC[C@H]3C(=C(C)C)C(=O)C[C@]3(C)C[C@H]12
inactive: [1] 12.1% | [2] 5.45% | [3] 10.2% | [4] 18.5% | [5] 1.7% | [6] 23.8%

CCOC(=O)c1ccc(NC(=O)Nc2ccc(F)cc2)cc1
inactive: [1] 3.5% | [2] -0.5% | [3] 1% | [4] 12.5% | [5] 32.5% | [6] 5.55%

N#C/C(=C\c1ccccc1)c1cccc(F)c1
inactive: [1] 28.9% | [2] 24.6% | [3] 18.2% | [4] -4.05% | [5] 15.7% | [6] 11.4%

COc1ccccc1N=Nc1c(O)n(-c2ccccc2OC)c(=S)n(-c2ccccc2)c1=O
inactive: [1] 40.8% | [2] -3.45% | [3] 31.9% | [4] -13.4% | [5] -2.5% | [6] 16.9%

CC(O)C(O)CC(/C=N/NC(=O)c1ccccc1)=N/NC(=O)c1ccccc1 (stereo not given)
inactive: [1] 3.55% | [2] 4.25% | [3] -14.6% | [4] -7.55% | [5] -0.75% | [6] 2.8%

NCCCc1nonc1C(=O)O
inactive: [1] -15.2% | [2] -39.4% | [3] -3.85% | [4] -4.05% | [5] -7.3% | [6] -13.3%

Clc1ccc(-c2cn3c(nc4ccccc43)c(-c3ccccc3)n2)cc1
inactive: [1] -7.65% | [2] 1.4% | [3] -10.1% | [4] 2.35% | [5] -22.5% | [6] -16%

Cc1ccccc1C(=O)c1ccccc1C
inactive: [1] -16.3% | [2] -9.95% | [3] -7.2% | [4] -34% | [5] -1.55% | [6] -9.9%
